# In the supplement of paper PMC11732987, “Enantioselective OTUD7B fragment discovery through chemoproteomics screening and high-throughput optimisation” (Communications Chemistry, 2025):
# Unmarked numbers belong to inactive results.
# Key:
# Assay in all cases: log2 ratio of Biotin-Ahx-Ub-VS probe labelling (fragment/DMSO); higher = less target engagement (more negative = stronger competition), active = hit call of the paper (q ≤ 0.05, log2 ratio ≤ -1)
# Conditions in all cases: compound concentration: 200 uM; treatment time: 3 h
# USP19 = biological target: T1, USP19 (UniProt O94966)
# T1 sequence (whole entry): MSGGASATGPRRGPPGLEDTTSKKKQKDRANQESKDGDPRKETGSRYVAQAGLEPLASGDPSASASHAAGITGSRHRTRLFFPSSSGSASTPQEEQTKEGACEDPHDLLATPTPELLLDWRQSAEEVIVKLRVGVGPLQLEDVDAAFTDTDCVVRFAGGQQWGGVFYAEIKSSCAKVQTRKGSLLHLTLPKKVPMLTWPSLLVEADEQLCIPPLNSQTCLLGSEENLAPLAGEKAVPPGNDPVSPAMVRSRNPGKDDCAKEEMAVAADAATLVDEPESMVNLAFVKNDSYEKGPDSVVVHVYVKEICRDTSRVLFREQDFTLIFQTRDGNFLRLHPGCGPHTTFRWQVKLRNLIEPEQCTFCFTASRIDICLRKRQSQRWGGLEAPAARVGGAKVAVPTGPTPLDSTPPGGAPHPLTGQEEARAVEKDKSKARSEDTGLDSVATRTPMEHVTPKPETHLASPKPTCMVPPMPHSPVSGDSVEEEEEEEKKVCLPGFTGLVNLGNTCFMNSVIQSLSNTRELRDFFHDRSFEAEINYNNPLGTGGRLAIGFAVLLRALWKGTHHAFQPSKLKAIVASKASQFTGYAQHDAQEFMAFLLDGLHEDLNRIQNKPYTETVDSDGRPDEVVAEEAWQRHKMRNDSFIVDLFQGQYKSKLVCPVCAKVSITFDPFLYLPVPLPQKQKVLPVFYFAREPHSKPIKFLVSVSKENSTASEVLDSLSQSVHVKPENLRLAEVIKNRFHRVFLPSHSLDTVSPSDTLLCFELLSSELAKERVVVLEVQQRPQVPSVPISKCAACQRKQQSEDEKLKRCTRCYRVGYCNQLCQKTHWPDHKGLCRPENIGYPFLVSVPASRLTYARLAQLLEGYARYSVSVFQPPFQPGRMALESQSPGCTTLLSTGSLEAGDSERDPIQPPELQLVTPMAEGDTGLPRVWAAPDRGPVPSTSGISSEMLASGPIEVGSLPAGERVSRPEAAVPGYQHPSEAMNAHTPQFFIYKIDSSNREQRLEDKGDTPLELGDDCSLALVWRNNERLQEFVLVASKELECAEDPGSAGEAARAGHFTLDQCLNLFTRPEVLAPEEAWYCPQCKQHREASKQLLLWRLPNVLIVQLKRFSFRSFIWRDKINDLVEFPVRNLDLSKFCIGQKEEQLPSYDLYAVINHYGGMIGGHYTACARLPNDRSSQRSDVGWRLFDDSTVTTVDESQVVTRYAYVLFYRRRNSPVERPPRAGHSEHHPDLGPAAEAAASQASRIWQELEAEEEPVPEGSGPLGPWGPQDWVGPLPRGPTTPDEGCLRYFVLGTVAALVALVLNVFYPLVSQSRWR
# Procedure, shortened: (§1)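 Fragment (200 µM) or vehicle was incubated for 3 h with triplicate HEK293T lysate samples of 495 µg, which were then treated with Biotin-Ahx-Ub-VS at 0.5 µM final for 1 h. Labelled DUBs were enriched on NeutrAvidin, digested with LysC and trypsin, and analysed by diaPASEF LC-MS/MS. Values are average log2 fragment/vehicle ratios from an unpaired t-test on global-median-normalised Spectronaut label-free quantities, using proteins with ≥2 unique peptides.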
# USP22 = biological target: T2, USP22 (UniProt Q9UPT9)
# T2 sequence (whole entry): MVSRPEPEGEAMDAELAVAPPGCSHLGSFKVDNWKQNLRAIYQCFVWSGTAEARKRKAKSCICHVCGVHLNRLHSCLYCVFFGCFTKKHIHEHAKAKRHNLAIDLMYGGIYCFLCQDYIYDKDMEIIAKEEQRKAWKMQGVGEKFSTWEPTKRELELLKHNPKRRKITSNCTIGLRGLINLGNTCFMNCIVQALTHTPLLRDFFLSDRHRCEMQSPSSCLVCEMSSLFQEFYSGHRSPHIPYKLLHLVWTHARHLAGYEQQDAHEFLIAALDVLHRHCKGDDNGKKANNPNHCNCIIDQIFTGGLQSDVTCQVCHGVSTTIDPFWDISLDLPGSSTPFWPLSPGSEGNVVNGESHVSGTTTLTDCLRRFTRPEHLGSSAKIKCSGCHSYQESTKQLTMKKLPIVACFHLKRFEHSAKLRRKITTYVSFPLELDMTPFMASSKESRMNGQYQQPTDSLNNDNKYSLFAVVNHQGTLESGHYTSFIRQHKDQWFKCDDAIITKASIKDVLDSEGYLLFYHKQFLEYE
# Procedure, shortened: as §1
# USP24 = USP24 (UniProt Q9UPU5)
# Chain of USP24 (Q9UPU5 whole entry): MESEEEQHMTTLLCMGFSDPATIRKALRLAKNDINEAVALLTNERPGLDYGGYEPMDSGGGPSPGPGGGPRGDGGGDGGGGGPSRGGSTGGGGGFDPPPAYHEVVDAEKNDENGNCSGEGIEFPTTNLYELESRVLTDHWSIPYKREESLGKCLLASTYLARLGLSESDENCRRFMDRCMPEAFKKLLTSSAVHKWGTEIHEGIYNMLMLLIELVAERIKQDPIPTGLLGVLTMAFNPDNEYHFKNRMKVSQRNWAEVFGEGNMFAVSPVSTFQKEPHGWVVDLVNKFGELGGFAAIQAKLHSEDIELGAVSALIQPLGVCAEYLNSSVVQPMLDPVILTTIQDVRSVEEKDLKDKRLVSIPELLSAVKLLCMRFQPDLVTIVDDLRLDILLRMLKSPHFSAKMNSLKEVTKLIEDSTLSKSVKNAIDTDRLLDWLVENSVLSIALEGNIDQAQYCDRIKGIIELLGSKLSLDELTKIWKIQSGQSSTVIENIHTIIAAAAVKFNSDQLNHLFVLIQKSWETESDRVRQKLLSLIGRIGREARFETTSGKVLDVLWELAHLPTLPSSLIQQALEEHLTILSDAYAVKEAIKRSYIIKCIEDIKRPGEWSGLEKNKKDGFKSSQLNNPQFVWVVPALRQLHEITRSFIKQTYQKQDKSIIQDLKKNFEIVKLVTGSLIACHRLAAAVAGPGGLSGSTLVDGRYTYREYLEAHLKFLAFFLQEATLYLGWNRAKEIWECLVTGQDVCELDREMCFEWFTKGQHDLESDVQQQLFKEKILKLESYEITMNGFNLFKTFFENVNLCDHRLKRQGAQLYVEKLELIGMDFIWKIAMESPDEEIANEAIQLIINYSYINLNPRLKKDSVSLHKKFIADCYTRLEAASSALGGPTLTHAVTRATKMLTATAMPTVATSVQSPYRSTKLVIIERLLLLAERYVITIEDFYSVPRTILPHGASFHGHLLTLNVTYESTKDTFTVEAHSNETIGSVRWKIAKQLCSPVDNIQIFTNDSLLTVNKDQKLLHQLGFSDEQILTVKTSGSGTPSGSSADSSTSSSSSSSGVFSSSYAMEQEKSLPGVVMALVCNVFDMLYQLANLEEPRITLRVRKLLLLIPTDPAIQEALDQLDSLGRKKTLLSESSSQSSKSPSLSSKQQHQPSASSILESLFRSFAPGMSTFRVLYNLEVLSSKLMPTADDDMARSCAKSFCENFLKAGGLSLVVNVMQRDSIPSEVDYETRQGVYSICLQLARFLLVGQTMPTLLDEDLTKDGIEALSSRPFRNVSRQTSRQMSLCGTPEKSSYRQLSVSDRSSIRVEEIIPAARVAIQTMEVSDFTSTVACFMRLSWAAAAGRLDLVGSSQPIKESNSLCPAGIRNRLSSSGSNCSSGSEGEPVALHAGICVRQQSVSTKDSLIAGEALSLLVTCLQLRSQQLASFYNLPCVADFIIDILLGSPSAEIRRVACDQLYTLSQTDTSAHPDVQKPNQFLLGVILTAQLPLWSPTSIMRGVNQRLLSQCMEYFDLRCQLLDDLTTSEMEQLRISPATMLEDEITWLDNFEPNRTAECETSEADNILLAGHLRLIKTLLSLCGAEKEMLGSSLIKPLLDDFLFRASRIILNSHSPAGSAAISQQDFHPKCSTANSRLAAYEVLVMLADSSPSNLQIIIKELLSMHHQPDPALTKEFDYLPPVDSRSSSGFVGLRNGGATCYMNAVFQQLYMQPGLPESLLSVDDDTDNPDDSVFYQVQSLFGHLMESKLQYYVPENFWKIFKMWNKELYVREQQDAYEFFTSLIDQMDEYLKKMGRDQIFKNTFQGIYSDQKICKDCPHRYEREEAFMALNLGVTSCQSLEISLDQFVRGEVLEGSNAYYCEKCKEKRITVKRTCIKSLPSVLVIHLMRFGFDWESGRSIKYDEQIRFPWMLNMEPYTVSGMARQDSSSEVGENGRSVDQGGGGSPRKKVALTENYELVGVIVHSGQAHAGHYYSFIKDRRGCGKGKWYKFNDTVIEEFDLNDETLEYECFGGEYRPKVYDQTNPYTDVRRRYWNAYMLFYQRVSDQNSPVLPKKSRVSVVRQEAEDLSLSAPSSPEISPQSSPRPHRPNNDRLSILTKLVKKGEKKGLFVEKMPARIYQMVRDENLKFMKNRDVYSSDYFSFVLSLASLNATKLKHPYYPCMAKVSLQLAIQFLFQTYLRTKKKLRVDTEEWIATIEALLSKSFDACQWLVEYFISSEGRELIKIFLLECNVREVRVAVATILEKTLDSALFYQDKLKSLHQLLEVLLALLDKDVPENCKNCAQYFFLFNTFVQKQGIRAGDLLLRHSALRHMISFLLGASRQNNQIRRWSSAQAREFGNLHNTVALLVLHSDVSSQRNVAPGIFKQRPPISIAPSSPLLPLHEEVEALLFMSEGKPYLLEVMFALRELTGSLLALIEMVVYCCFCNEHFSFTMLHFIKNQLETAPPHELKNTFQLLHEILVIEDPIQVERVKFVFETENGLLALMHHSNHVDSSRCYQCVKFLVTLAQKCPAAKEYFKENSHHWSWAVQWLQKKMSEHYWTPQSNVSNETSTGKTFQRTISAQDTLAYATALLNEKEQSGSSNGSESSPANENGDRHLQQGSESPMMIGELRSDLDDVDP
# Procedure, shortened: as §1
# USP25 = biological target: T3, USP25 (UniProt Q9UHP3)
# T3 sequence (whole entry): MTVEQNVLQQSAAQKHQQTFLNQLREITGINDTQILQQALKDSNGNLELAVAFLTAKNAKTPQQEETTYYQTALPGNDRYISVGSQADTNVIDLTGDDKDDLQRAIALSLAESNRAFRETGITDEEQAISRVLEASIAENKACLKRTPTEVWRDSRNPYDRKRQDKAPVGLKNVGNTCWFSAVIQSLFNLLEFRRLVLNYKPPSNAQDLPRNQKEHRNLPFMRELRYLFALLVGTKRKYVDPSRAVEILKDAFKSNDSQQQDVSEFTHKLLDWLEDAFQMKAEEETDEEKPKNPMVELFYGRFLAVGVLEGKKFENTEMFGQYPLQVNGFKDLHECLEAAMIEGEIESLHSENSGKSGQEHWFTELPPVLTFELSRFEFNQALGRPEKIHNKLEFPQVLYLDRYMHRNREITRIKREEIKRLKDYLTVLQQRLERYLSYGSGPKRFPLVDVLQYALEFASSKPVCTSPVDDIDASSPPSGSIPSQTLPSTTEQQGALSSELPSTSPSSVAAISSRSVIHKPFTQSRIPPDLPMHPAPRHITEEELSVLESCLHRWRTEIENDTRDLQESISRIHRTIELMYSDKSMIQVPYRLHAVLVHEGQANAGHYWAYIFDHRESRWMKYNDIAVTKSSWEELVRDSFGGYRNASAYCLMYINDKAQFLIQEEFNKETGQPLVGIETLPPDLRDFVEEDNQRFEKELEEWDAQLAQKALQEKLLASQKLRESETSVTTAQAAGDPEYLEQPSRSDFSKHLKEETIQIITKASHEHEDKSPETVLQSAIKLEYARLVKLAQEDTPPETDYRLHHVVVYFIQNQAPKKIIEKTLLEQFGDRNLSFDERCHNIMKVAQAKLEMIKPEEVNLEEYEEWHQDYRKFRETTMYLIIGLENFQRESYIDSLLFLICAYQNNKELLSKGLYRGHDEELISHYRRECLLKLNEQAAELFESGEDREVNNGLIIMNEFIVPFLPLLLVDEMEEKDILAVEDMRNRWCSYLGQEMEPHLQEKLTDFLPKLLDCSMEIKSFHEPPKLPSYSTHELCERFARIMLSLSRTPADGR
# Procedure, shortened: as §1
# USP28 = biological target: T4, USP28 (UniProt Q96RU2)
# T4 sequence (whole entry): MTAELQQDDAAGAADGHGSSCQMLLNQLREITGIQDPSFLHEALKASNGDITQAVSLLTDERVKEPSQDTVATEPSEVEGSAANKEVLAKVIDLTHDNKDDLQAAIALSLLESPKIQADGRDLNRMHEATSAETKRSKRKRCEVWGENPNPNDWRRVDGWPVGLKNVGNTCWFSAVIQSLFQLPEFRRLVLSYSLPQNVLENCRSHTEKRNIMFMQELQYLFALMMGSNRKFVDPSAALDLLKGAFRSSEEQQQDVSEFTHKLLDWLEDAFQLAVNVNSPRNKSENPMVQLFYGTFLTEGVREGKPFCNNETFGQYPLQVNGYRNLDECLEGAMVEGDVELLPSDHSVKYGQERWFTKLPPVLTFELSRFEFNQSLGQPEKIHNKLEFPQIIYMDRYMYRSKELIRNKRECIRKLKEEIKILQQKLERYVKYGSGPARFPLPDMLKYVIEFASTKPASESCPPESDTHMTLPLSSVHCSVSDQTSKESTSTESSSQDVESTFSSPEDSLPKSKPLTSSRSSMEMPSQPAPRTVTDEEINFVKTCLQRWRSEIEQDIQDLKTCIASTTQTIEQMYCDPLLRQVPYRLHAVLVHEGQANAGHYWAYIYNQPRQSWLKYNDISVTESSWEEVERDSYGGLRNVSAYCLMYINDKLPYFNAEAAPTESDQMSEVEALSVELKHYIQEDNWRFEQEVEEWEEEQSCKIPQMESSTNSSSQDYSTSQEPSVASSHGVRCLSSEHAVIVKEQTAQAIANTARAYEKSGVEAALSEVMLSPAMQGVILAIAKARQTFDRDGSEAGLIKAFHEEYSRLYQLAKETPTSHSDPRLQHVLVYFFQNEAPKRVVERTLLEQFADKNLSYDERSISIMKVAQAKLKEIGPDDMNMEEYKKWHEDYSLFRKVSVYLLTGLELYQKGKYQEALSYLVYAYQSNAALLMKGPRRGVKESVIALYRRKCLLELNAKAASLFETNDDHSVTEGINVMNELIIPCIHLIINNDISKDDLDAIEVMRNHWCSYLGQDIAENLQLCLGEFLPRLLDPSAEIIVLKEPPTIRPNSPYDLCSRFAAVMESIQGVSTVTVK
# Procedure, shortened: as §1
structure (smiles),measurement,setting,value
Cc1ccc(N(CCC#N)C(=O)CCl)cc1C,log2 ratio of Biotin-Ahx-Ub-VS probe labelling,USP19,-0.203
same,log2 ratio of Biotin-Ahx-Ub-VS probe labelling,USP22,0.0466
same,log2 ratio of Biotin-Ahx-Ub-VS probe labelling,USP24,-1.05 (active)
same,log2 ratio of Biotin-Ahx-Ub-VS probe labelling,USP25,-0.271
same,log2 ratio of Biotin-Ahx-Ub-VS probe labelling,USP28,-0.679
